# Coupling enz – counter-screen for Giardia aldolase inhibitors: coupling enzyme system. activity change, negative = inhibition, % at 58.2 µM, hits read low. coupling enzyme system counterscreen, AmpLite Red fluorescence. AID 2472. actives 0.67% (n = 290,000); in the data active means activity change below about -30%
#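 Coupling enzymes only (glyceraldehyde-3-phosphate) + compound, at 57.5 uM final, 10 min RT; add substrate/coupling/AmpLite Red mix, 20 min RT; fluorescence ex 525/em 598 nm. Actives flag coupling-system interference.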
# TrxR1 substrate – is turned over as a substrate by rat TrxR1. O89049. actives 0.01% (n = 390,000). AID 588456. purified TrxR1 substrate turnover, NADPH consumption readout. Potency, µM (highest dose often 114 µM), for the others: top-dose activity change, negative = substrate turnover; further: potency means the concentration at half of the fitted maximal effect; nearly all actives have a fitted effect of over 50% in size
# Target sequence (O89049 whole entry, looked up): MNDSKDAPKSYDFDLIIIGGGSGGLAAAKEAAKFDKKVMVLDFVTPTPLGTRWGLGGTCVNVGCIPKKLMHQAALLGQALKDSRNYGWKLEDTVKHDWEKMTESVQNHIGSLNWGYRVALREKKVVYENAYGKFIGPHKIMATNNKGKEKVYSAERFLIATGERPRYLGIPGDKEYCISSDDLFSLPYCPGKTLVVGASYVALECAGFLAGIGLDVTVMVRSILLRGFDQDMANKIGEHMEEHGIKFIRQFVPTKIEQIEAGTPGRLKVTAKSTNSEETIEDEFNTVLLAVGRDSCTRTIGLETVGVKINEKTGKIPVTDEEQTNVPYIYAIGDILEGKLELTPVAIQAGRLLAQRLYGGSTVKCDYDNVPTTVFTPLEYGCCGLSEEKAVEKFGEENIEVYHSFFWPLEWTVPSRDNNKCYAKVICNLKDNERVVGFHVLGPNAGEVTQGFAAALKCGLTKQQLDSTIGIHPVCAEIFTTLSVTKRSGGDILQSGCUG
#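 Rat TrxR1, dispensed at 90 nM, was prereduced with 400 uM NADPH (final) for 5 min at ~22 deg C, then incubated with compound 15 min before 400 uM selenite. A first-read NADPH fluorescence drop versus no-compound background flagged substrates.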
# IDH1 R132H inh – inhibitors of human mutant IDH1 R132H; O75874; IDH1-R132H enzyme, NADPH consumption, diaphorase/resazurin fluorescence; Potency, µM (series often up to 76.6 µM), for the others: top-dose activity change, negative = inhibition, usual class: inhibitors; actives 0.093% (n = 390,000); AID 602179; further: potency means the concentration at half of the fitted maximal effect; nearly all actives have a fitted effect of over 65% in size
#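 IDH1-R132H (0.5 ug/mL) preincubated 30 min with compound, then NADPH (0.016 mM) and alpha-KG (2 mM) added; 80 min at RT, pH 7.5. Remaining NADPH coupled via diaphorase/resazurin to fluorescence (540/590 nm); concentration-response curves normalized to no-enzyme control.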
# Eya2 inh – inhibitors of human Eya2 phosphatase activity; recombinant Eya2, OMFP fluorescence dephosphorylation (OMFP is methylfluorescein phosphate); O00167; Potency, µM (highest dose often 76.9 µM), inactives show at the highest dose activity, negative = inhibition, most hits filed as inhibitors; actives 0.006% (n = 330,000); further: potency means the concentration at half of the fitted maximal effect
#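 Eya2 protein (added as 0.2 uM solution) was preincubated with compound for 10 min at ambient temperature in 50 mM HEPES pH 7.5, 50 mM NaCl, 5 uM MgCl2, 0.05% BSA, 1 mM DTT. OMFP (added at 50 uM) then reacted 10 min; fluorescence read at 485/525 nm.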
# rTrxR1 inhibitor – blocks rat thioredoxin reductase 1; O89049; recombinant rTrxR1, NADPH fluorescence consumption, selenite substrate; Potency, µM (titrated, usually from 114 µM), inactives show at the highest dose activity change, negative = inhibition, usual class: inhibitors; actives 1% (n = 390,000); further: potency means the concentration at half of the fitted maximal effect; nearly all actives have a fitted effect of over 65% in size
#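 Rat TrxR1 (90 nM in the dispensed reagent) was pre-reduced with 400 uM NADPH for 5 min at room temperature, then incubated with compound for 15 min. After 400 uM selenite was added, NADPH fluorescence (Ex 340/Em 450 nm) was followed for 8 min.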
# * hit, by the source's call; i = inactive; u = inconclusive; x = no result given; ! = a repeat was not active; [ ] = dose if it differs, or a comment. The list is not random: actives were taken first. Their share in the collection is about 1.5%. Unless noted, the call rests on the fitted dose curve; in most records, active means well fitted curve in the direction sought with a large enough effect; inconclusive means small, poorly fitted or top-dose-only effect, or another doubt; inactive means no such curve, though single readings can be large; an effect the other way counts as inactive or inconclusive. On the % scale 0 is the no-effect control and ±100 the full control effect.
SMILES,Coupling enz,TrxR1 substrate,IDH1 R132H inh,Eya2 inh,rTrxR1 inhibitor
COc1ccc(NC(=O)CSc2oc(-c3ccc(C)cc3)nc2S(=O)(=O)c2ccc(C)cc2)c(OC)c1,x,7%[2.29 µM],3%,x,50µM*
CSCC[C@H](NC(=O)[C@@H](NC(=O)[C@H](CCC(=O)O)NC(=O)[C@H](CCSC)NC(=O)[C@H](CC(N)=O)NC(=O)[C@H](CCC(=O)O)NC(=O)[C@H](CC(N)=O)NC(=O)[C@H](CO)NC(=O)[C@H](C)N)[C@@H](C)O)C(=O)O,-3,x,x,x,x
COc1cccc(NC(=O)CCN2C(=O)c3ccccc3Sc3ncccc32)c1,-2,-2%,23%,-8%,71µM*
N#Cc1cc(O)c(-n2nnc3ccccc32)cc1C#N,4,-1%,1%,-3%,-8%
COc1cc([C@@H]2c3cc4c(cc3[C@H](O)C3COC(=O)[C@@H]32)OCO4)cc(OC)c1OC (some centres undefined),x,8%[57.1 µM],x,3%,13%[57.1 µM]
CC[N+]1(CC(=O)c2ccc(OC)cc2)CCCCC1,x,2%,x,x,11%
COc1ccccc1C(=O)NNC1=C(C(=O)C(F)(F)F)CCC1,-2,4%,1%,-3%,45µM*
O=S(=O)(c1ccc2c(c1)OCCO2)N1CCN(c2nc(-c3ccccc3)nc3ccccc23)CC1,x,4%,x,x,20%
C=CC(C1=CC(=O)C=CC1=O)c1ccccc1 (centres undefined),-18,x,x,x,x
CCOC(=O)c1c(NC(=O)CN2CCOCC2)sc2c1CCCC2=O,5,3%[57.1 µM],-5%,-8%,20%[57.1 µM]
COc1ccc(NS(=O)(=O)c2cccc(C(=O)N/N=C(\C)c3ccc(-n4ccnc4)cc3)c2)cc1,-46*,9%[57.1 µM],-4%,-27%,10%[57.1 µM]
Cc1ccc(CS(=O)(=O)c2ncc(Cl)c(C(=O)Nc3nnc(C(C)C)s3)n2)cc1,10,4%,4%,-3%,32µM*
COC(=O)c1ccc(C(=O)OC)c(NC(=O)C2CC2)c1,3,14%,0%,5%,-6%
CC(=O)Nc1ccc(SCCN2CCN(CC(C)C)CCC2=O)cc1,3,-11%,x,x,82%
COC(=O)C1=C(C(=O)OC)[C@@H]2N(Cc3ccccc3)c3ccccc3[C@@]23C[C@@H](C(=O)OC)N(S(=O)(=O)c2ccc(C)cc2)C3=N1,0,x,x,x,x
CCCCNC(=O)/C(=C\c1ccc([N+](=O)[O-])o1)NC(=O)c1ccccc1,1,-11%[57.1 µM],0%,6%,u
Cc1ccc(CN(C)C(=O)c2ccccc2Oc2ccccc2)o1,1,7%,6%,-15%,11µM*
Cc1cccc(NC(=O)c2oc3c(c2C)-c2[nH]ncc2CC3)c1C,x,-2%,27%,x,4%
CCOc1ccc(CN(C(=O)/C=C/c2ccco2)C2CCS(=O)(=O)C2)cc1 (centres undefined),1,-5%,0%,3%,u
NC(=O)c1ccccc1NCC(=O)c1ccc(Cl)cc1,1,7%[57.1 µM],52µM*,2%,1%[57.1 µM]
Cc1cc2c(NC(=O)Nc3ccccc3)cccc2nn1,-42*,1%,2%,-7%,20%
COc1cc(NC(=O)CSc2nnc3c4ccccc4n(C)c3n2)cc(OC)c1OC,x,1%,x,x,0%
O=C(O)c1cccc(Cn2c(Cl)c(/C=N/NC(=O)c3ccco3)sc2=O)c1,5,-19%,9%,1%,79µM*
Cc1ccccc1Nc1cc2ccccc2c(=O)[nH]1,-43*,13%[57.1 µM],5%,-44%,u
CC(=O)C1=C(O)C=C2Oc3c(C(C)=O)c(O)c(C)c(O)c3C2(C)C1=O (centres undefined),10,x,x,x,x
SMILES,Coupling enz,TrxR1 substrate,IDH1 R132H inh,Eya2 inh,rTrxR1 inhibitor
Oc1ccc(CN2CCCc3ccccc32)c2cccnc12,-3,10%,2%,3%,1.3µM*
CN(C)c1ccc(C(=O)Oc2cc(O/N=[N+](\[O-])N(C)C)c([N+](=O)[O-])cc2[N+](=O)[O-])cc1,x,-5%,x,x,-15%
CC(C)C(=O)Nc1ccc(N2CCCC2)cc1,-32*,-4%,-1%,5%,-8%
c1coc(-c2nc3ccccc3nc2-c2ccco2)c1,-38*,25%,2%,6%,u
COc1ccc(-n2c(N)c(C(=O)NCC3CCCO3)c3nc4ccccc4nc32)c(OC)c1 (centres undefined),-30*,175%[57.1 µM],8%,5%,-17%[57.1 µM]
CCCNC(=O)c1ccc(S(=O)(=O)c2ccc(OC)cc2)c([N+](=O)[O-])c1,1,6%,2%,3%,u
O=C(/C=C/c1ccco1)NCC1(c2ccccc2)CCCC1,-4,-7%,9%,-1%,u
Cc1ccc2nsnc2c1S(=O)(=O)Nc1cccc2nsnc12,-34*,-1%,9%,1%,0%
COc1ccc(/C=C/c2nnc(NC(=O)COc3ccc(Cl)cc3)s2)cc1,x,8%,x,x,7%
O=C(C[n+]1ccccc1Cl)c1ccc(Br)cc1,x,1%,x,x,-15%
C[n+]1cc2c3c(ccc2c2ccc4cc5c(cc4c21)OCO5)OCO3,-43*!,33%[57.1 µM],x,1%,u
Cc1ccc(C(=O)Oc2oc(-c3ccccc3)nc2C=Nc2ccc(N(C)C)cc2)cc1,-5,-1%,9%,4%,u
O=C1C=C(Nc2ccccc2C(=O)O)c2ccccc2C1=O,-49*,2%[57.1 µM],26%,-2%,40%[57.1 µM]
O=C(CCN1CCC(c2cccs2)=N1)c1cccs1,-8,0%,8%,1%,22µM*
CCn1c(=N)n(CC(=O)c2cccc([N+](=O)[O-])c2)c2ccccc21,0,-5%,1%,4%,8%
Cc1ccc(N2C(=O)CC(Sc3ccccc3C(=O)O)C2=O)cc1C (centres undefined),2,9%,-1%,-1%,-64%
COc1ccc(F)c(Cn2cnc3c(cnn3C(C)(C)C)c2=O)c1Cl,x,5%,x,x,12%
NCCCCCCCCCCNCCCN,0,x,x,x,x
O=c1ccc2ccc(O)cc2o1,5,i,5%,x,79µM*
COc1cc(/C=C/C(=O)N2C(=O)c3cccc(N)c3C2=O)cc(OC)c1OC,0,6%,6%,-2%,-5%
COc1ccc(C)cc1NC(C)C(=O)c1c[nH]c2ccccc12 (centres undefined),x,-2%,x,x,11%
CCCCC1=CC2=CC(=O)C(C)(OC(=O)CC)C(=O)C2=CN1CCCCO (centres undefined),-35*!,-14%,11%,-2%,-16%
CCOC(=O)c1nn(-c2ccccc2C)c(=O)c2c(N)scc12,-55*,6%[57.1 µM],2%,-29%,41%[57.1 µM]
COc1ccc(CN2CC[C@H]3C=CC[C@@H](C(=O)Nc4ccc(Cl)cc4Cl)[C@H]3C2=O)cc1OC,x,-1%,x,x,27%
CC(C)(C)CN1CCNC(=O)C1CC(=O)N1CCN(c2ccccc2)CC1 (centres undefined),-38*,3%,-10%,-2%,-17%
COc1ccc(NC(=S)NCCN2CCC(C)CC2)cc1Cl,-47*,-5%[57.1 µM],3%,-9%,21%[57.1 µM]

# Screening results: PubChem, National Center for Advancing Translational Sciences (NCATS)
